Shown are actives, neighbours in structure and some others; about 18% of the full set was active somewhere.
PLK1 PBD block: inhibitors of human PLK1 polo-box domain binding; P53350; Potency, µM, for inactives: max response, negative = inhibition, hits mostly inhibitors; 360,000 compounds, 2.8% hits; Plk1 PBD binding of FITC phosphopeptide, fluorescence polarization; further: series mostly up to about 57 µM; nearly all actives have a fitted effect of over 65% in size
KAT2A inh: blocks human GCN5L2 histone acetyltransferase | Q92830 | GCN5L2 HAT assay, ThioGlo1 CoA-SH fluorescence | Potency, µM (doses to about 58.9 µM), for the others: at the highest dose activity change, negative = inhibition, actives largely listed as inhibitors | 390,000 compounds, 0.21% hits | AID 504327
Target sequence (Q92830 whole entry, looked up): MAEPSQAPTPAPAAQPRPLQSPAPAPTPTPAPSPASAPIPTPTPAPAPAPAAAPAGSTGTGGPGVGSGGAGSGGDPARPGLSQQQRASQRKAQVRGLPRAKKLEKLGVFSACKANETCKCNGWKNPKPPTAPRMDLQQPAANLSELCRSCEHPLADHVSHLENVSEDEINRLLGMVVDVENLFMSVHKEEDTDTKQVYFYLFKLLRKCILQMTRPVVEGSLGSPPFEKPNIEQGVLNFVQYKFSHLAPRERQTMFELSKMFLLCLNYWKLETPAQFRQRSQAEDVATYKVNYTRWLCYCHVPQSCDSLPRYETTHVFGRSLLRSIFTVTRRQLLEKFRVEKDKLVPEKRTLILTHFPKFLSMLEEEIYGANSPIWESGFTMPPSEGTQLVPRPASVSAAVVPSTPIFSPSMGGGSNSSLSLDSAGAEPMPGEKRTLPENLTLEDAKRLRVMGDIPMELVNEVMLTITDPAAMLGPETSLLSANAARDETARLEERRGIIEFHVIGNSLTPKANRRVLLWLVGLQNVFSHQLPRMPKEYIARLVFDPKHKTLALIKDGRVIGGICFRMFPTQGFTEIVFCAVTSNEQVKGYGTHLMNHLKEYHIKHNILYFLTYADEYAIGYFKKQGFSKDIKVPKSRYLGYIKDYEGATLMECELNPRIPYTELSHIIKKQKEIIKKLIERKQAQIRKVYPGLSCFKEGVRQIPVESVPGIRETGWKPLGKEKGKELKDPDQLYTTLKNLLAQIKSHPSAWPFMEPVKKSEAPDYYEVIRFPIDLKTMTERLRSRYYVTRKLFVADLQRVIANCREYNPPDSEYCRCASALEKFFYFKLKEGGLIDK
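qHTS, 1536-well. 20nM enzyme, pH 7.5 HEPES/EDTA/Tween-20 buffer; 15 min compound preinc., RT. Start: 75uM H3(1-25), 70uM AcCoA, 50uM ThioGlo1. Read Ex340/Em540 at t=0 (autofluorescence flag) and t=20 min.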
TDP1 inh: TDP1 (human) enzyme inhibition; Q9NUW8; recombinant TDP1, AlphaScreen DNA substrate cleavage; Potency, µM (doses to about 130 µM), for the others: at the highest dose activity change, negative = inhibition, hits mostly inhibitors; 350,000 compounds, 0.28% hits; AID 485290; further: nearly all actives have a fitted effect of over 40% in size
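Here, a 5' biotin and 3' phosphotyrosine-FITC DNA oligonucleotide reports Tdp1 activity: intact substrate bridges AlphaScreen beads, while cleavage leaves a 3' phosphate and drops signal. All incubations at room temperature.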
TDP1 cell CPT: growth inhibition of DT40 Tdp1-/-;hTDP1 cells with camptothecin (screen for TDP1 inhibitors); Potency, µM (top dose mostly 46.2 µM), for the others: at the top dose activity change, negative = growth inhibition, usual class: inhibitors; AID 686979; 420,000 compounds, 12% hits; chicken DT40 Tdp1-/-;hTDP1 cells + 20 nM CPT, ATP luminescence, 48 h; further: nearly all actives have a fitted effect of over 55% in size
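Chicken DT40 Tdp1-/- cells stably complemented with human TDP1 were seeded at 400 cells/well in medium containing 20 nM camptothecin, exposed to pin-transferred compounds, and grown at 37 °C for at least 48 hr. Viability was read as ATP luminescence.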
DT40 TDP1 no CPT: qHTS for Inhibitors of human tyrosyl-DNA phosphodiesterase 1 (TDP1): qHTS in cells in absence of CPT; Potency, µM (doses to about 46.2 µM), for the others: top-dose activity change, negative = growth inhibition, usual class: inhibitors; 420,000 compounds, 15% hits; DT40 Tdp1-/- hTDP1 cells, no CPT, ATP luminescence, 48 h; further: nearly all actives have a fitted effect of over 55% in size
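No-CPT arm: Tdp1-/-;hTDP1 DT40 cells (400/well) plus compounds, incubated ≥48 hr at 37 °C. Readout CellTiter-Glo luminescence.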
VDR inhibitor: inhibitors of human vitamin D receptor; 400,000 compounds, 0.93% hits; P11473; VDR-SRC2-3 peptide fluorescence polarization, 2 h; Potency, µM, inactives show max response, negative = inhibition, most hits filed as inhibitors
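Signal is fluorescence polarization, reporting how far test compounds block the interaction of VDR with the SRC2-3 coregulator peptide after a 2 h room-temperature incubation.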
Numbers without * were called inactive; ? = inconclusive; / = not tested or not shown; [ ] = another dose, or the depositor's remark. The call rests on the fitted dose curve; in most records, active means well fitted curve in the direction sought with a large enough effect; inconclusive means small, poorly fitted or top-dose-only effect, or another doubt; inactive means no such curve, though single readings can be large; an effect the other way counts as inactive or inconclusive. On the % scale 0 is the no-effect control and ±100 the full control effect; potency means the concentration at half of the fitted maximal effect.

SMILES	PLK1 PBD block	KAT2A inh	TDP1 inh	TDP1 cell CPT	DT40 TDP1 no CPT	VDR inhibitor
Cc1cc(C)n(C(C[N+](=O)[O-])c2ccc(Cl)cc2)n1 (centres undefined)	17µM*	-3%	5%	2.3µM*	2.3µM*	?
COC(=O)c1ccccc1NC(=O)CSc1nc2cccnc2n1C	-15%	-16%	8%	?	?	-19%
CCN(c1ccccc1)S(=O)(=O)c1ccc(Cl)c(NC(=O)CN(C)C2CCN(C)CC2)c1	4%	24%	/	?	16µM*	13%
COc1ccc(CN(Cc2ccco2)c2cnc(S(C)(=O)=O)nc2C(=O)Nc2ccc(C)c(Cl)c2)cc1	/	-20%	7%	?	-22%	2%
COc1ccc(C(CNC(=O)c2ccc(-c3ccccc3Cl)o2)N2CCOCC2)cc1 (centres undefined)	1%	-9%	6%	23µM*	16µM*	-11%
CSCCC(C(=O)Nc1c(C)cccc1C)n1c(-c2cc(C)cs2)nc2ccccc21 (centres undefined)	-2%	/	/	?	?	/
O=C(c1ccccn1)N1CCCC(N2CCN(c3cccc(C(F)(F)F)c3)CC2)C1 (centres undefined)	-15%	-18%	1%	?	15µM*	?
CCN1CCCC1CNC(=O)c1cnn(-c2ncc3c(n2)-c2ccc(OC)cc2CC3)c1C1CC1 (centres undefined)	/	/	/	15%[9.04 µM]	-21%	/
COc1ccc(-c2nn3c(-c4ccccn4)nnc3s2)cc1OC	-6%	-3%	5%	?	-22%	2%
O=C(Oc1ccccc1C(=O)Nc1ccccc1)c1ccccc1Br	-19%	-7%	2%	18µM*	21µM*	4%
CC(C)C(C=Cc1ccccc1)=NNS(=O)(=O)c1ccccc1	-5%	/	/	8.2µM*	-14%	/
CCOC(=O)c1c(C)[nH]c(C(=O)N/N=C/c2cc([N+](=O)[O-])ccc2O)c1C	-3%	0%	5%	6.5µM*	6.5µM*	7%
COc1ccc(S(=O)(=O)N2CCOCC2)cc1NC(=O)c1cccc(-n2cccc2)c1	-28%	?	/	?	?	-4%
COc1ccccc1/C=N/NC(=O)c1[nH]c(C)c(C(=O)N/N=C/c2ccccc2OC)c1C	-2%	-9%	-3%	12%	-1%	-11%
COc1cccc(Nc2nc3cc(C)ccc3nc2NS(=O)(=O)c2ccc(Cl)cc2)c1	/	-12%	0%	5.2µM*	4.1µM*	4%
CC(C)CC(=O)NCC(c1ccc2c(c1)OCO2)N1CCN(c2ccccc2F)CC1 (centres undefined)	/	3%	-2%	?	?	20%
COc1ccc(N2CCN(C(=O)CCCC(=O)c3ccccc3)CC2)cc1	-1%	-15%	/	21µM*	?	-17%
CCc1nc2c(OCc3ccc(F)c(F)c3)cccn2c1N(C)C(=O)c1cccs1	4%	/	/	?	23µM*	/
COc1ccc(C2CC(c3cccs3)n3nc(N)nc3N2)cc1 (centres undefined)	-22%	-6%	3%	23µM*	?	-1%
Cc1cc2oc(=O)cc(-c3ccccc3)c2c(C)c1-c1cccc(N)c1	/	7%[88.6 µM]	9%	/	/	-6%
O=C(CCOc1ccccc1)Nc1ccnn1C1CCN(C(=O)CCC(F)(F)F)CC1	-8%	-6%	2%	-21%	-2%	0%
CN1CCC(C2(O)c3ccccc3CCc3ccccc32)CC1	-11%	-1%	-3%	18µM*	?	2%
Cc1ccc(CNC(=O)C(C)n2ccc3cc(S(=O)(=O)N4CCCC4)ccc32)cc1 (centres undefined)	/	-6%	6%	?	0.46µM*	-2%
CCN(C[C@H]1N[C@@](CC)(C(=O)OC)[C@H]2C(=O)N(Cc3ccccc3)C(=O)[C@@H]12)C(=O)Nc1ccc(C)cc1	-7%	-5%	1%	?	?	9%
Cc1nn(-c2ccc(N3CCCCC3)nn2)c(C)c1CCC(=O)Nc1cccc(F)c1	-3%	-7%	-3%	?	21µM*	5%
SMILES	PLK1 PBD block	KAT2A inh	TDP1 inh	TDP1 cell CPT	DT40 TDP1 no CPT	VDR inhibitor
CCCCn1c(N)c(N(CCOC)C(=O)COC(=O)/C=C/c2ccc(Br)cc2)c(=O)[nH]c1=O	-4%	-1%	3%	-17%	-17%	7%
Cc1nc(-c2ccccc2)sc1C1(C)CC(c2ccc(C#N)cc2)=NO1 (centres undefined)	-2%	3%	0%	0%	-18%	-1%
Cc1csc(N(C)C(=O)CSc2nnc(COc3cccc4ccccc34)o2)n1	-9%	-12%	7%	5.8µM*	5.8µM*	-4%
O=C(Nc1ccc(Br)cc1F)N1CC=C(c2c[nH]c3ccccc23)CC1	/	-3%	3%	0.65µM*	0.58µM*	8%
Cc1cc(C)nc(NCc2ccc(Cl)cc2)n1	-4%	-3%	/	-1%	-19%	-12%
Clc1cccc(-c2nc3ccccn3c2Nc2ccc3c(c2)OCCO3)c1	/	-17%	12%	?	8.2µM*	-10%
CO/N=C(\C(=O)N[C@@H]1C(=O)N2C(C(=O)O)=C(CSC(=O)c3ccco3)CS[C@H]12)c1csc(N)n1	/	/	/	20%	-12%	/
CC(=O)C1=CCC(c2ccccc2)N(Cc2ccccc2)C1 (centres undefined)	-2%	/	/	?	15µM*	/
Cc1nc2sc(C(N)=O)c(N)c2c(-c2ccc(Br)cc2)c1C(=O)Nc1ccc(Cl)cc1	/	-16%	-9%	?	?	-20%
CCOC(=O)/C=c1\s/c(=C\c2ccc(C)cc2)c(=O)n1CC(=O)NCc1ccco1	-4%	1%	0%	16µM*	?	-3%
COc1ccccc1N=CC1=C(O)CC(c2ccccc2)CC1=O (centres undefined)	-3%	-5%	2%	5.2µM*	9.2µM*	-12%
C1=C[C@H]2CCCN3CC[C@@H]([C@@H]2[C@]32CO2)[C@H]1CCOCc1ccccc1	-3%	/	/	?	?	/
Oc1ccc(Br)cc1C=Nc1ccc(Cl)cc1	21µM*	-7%	0%	-7%	19%	-4%
CSCC[C@H](NC(=O)[C@@H]1Cc2ccccc2CN1)C(=O)Nc1ccc2c(c1)OCCO2	-7%	-2%	5%	11%	4%	4%
NC(=O)c1ccccc1NC(=O)Cn1nc(Cc2cccnc2)c2ccccc2c1=O	/	1%	6%	-26%	?	-2%
